Results on six compounds are retold here after PubChem BioAssay.

Assay [1] relates to Human papillomavirus type 1a protein E7 (residues 44-93). Nature of the assay: HPV1a E7 fragment binders on microarrays, primary screen, biochemical, small-molecule microarray, residues 44-93, 635 nm fluorescence (AID 1108).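 Note: E7 fragment applied at 1 µg/mL in TBST for 1 h at 4 C; score combines spot fluorescence with its signal to noise ratio.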 The conditions noted are these: small-molecule microarray binding, fluorescence 635 nm; higher = more signal.
Assay [2] can be described thus: modulators of HCV replicon luciferase signal, primary screen, HCV replication inhibitor project, Huh7 cells, luciferase reporter (AID 1109).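 Note: huh7 hepatoma cells harbouring a luciferase neomycin HCV replicon reporter; luciferase luminescence as measure of HCV replicon replication; test concentration not given here.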 The conditions noted are these: 48 h, higher = more signal. A general note: Replicon systems follow genome replication, usually without infectious particles.
Assay [3] has as its target Left-right determination factor 2 (Homo sapiens) (UniProt O00292). In words: LEFTY2 binders on small-molecule microarrays, primary screen, biochemical, small-molecule microarray, 635 nm fluorescence scan (AID 1110). The conditions noted are these: LEFTY2 binding, higher = more signal.
For assay [4], the target named is Calmodulin-1 (Homo sapiens) (UniProt P0DP23). Nature of the assay: CALM1 binders on microarrays, EGTA buffer, profiling panel, biochemical, small-molecule microarray, Cy5-labelled CALM1 (AID 1111).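 Note: labelled calmodulin applied in Tris saline Tween buffer holding calcium plus EGTA and DTT.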 The settings on record: Cy5-CALM1 binding fluorescence, higher = more signal.
For assay [5] the target is unchanged. In words: calcium-bound CALM1 binders on microarrays, profiling panel, artefact control for SMM control-protein annotation, biochemical, small-molecule microarray, Cy5-labelled CALM1, plus calcium (AID 1112).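 Note: score merges spot fluorescence with signal to noise from triplicate slides.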 The conditions noted are these: Cy5-CALM1 binding fluorescence, higher = more signal.
The nature of assay [6]: small-molecule microarray binders of probe aWnt5a, primary screen, biochemical, biotinylated probe, 635/667 nm fluorescence (AID 1113).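 Note: score merges 667 nm fluorescence intensity with signal-to-noise per printed feature.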 The settings on record: higher = more signal.
Assay [7] in a line: small-molecule microarray binders of probe aShh, primary screen, biochemical, biotinylated probe, 635/667 nm fluorescence (AID 1114).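 Note: probe is biotin-labelled aShh protein from a stem cell growth factor screen; measures binding of labelled protein to compounds printed on the slide; score merges feature fluorescence at 667 nm with signal-to-noise.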 The settings on record: higher = more signal.
Assay [8] in a line: small-molecule microarray binders of probe aNog, primary screen, biochemical, biotinylated probe, 635/667 nm fluorescence (AID 1115).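 Note: probe is biotinylated aNog protein used at 0.15 µg/mL for 1 h at 4 C; z-score combines 667 nm fluorescence of each spot with its signal to noise.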 The conditions noted are these: higher = more signal.
Assay [9] concerns the target Torsin-1A-interacting protein 1 (Homo sapiens) (UniProt Q5JTV8). In words: LAP1 binders from COS7 cell lysate, primary screen, small-molecule microarray, 635/667 nm fluorescence (AID 1116). The conditions noted are these: COS7-hLAP1 lysate binding, 635 nm fluorescence, higher = more signal.
The target of assay [10] is Alpha-bungarotoxin (Bungarus multicinctus) (UniProt P60615). In words: alpha-bungarotoxin binders on microarray, profiling panel, artefact control for SMM control protein annotation, biochemical, small-molecule microarray, Alexa647 label, 635/667 nm fluorescence (AID 1117). The settings on record: alpha-BTX-A647 binding fluorescence, higher = more signal.
Chain of Alpha-bungarotoxin (Bungarus multicinctus) (P60615 whole entry, looked up): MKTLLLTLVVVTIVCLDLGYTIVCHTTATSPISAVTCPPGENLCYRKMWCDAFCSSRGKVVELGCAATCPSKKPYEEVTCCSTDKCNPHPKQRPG
A further assay has as its target Albumin (Bos taurus) (UniProt P02769). Nature of the assay: bovine serum albumin binders on microarray, profiling panel, artefact control for SMM control protein annotation, biochemical, small-molecule microarray, Alexa647 label, 635/667 nm fluorescence (AID 1118).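 Note: score merges 667 nm emission intensity and signal-to-noise per printed compound spot.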 The settings on record: BSA-A647 binding, fluorescence 635 nm, higher = more signal.
The nature of assay [11]: small-molecule microarray binders of probe aXIP, primary screen, biochemical, NeuroSMM set, 635/667 nm fluorescence (AID 1119).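 Note: probe is the protein aXip251-270 applied at 1 µg/mL to compound-printed slides; binding of probe to printed compounds measured as 667 nm fluorescence plus signal to noise.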 The settings on record: higher = more signal, called active from +8 up or from −8 down.
A short description of assay [12]: small-molecule binders of probe aNOTCH3, primary screen, biochemical, small-molecule microarray, 635/667 nm fluorescence (AID 1120).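 Note: probe is a biotin-tagged antibody raised against NOTCH3 rather than NOTCH3 protein; score merges spot fluorescence near 667 nm with spot signal to noise.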 The conditions noted are these: higher = more signal.
The nature of assay [13]: small-molecule binders of probe aNOTCH2, primary screen, biochemical, small-molecule microarray, 635/667 nm fluorescence (AID 1121).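 Note: score merges feature fluorescence read at 667 nm with its signal to noise.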 The settings on record: higher = more signal.
The target in assay [14] is Carbonic anhydrase 2 (Homo sapiens) (UniProt P00918). In words: CAII small-molecule binders, profiling panel, biochemical, small-molecule microarray, Alexa647-labelled CAII (AID 1122). The conditions noted are these: CAII-A647 binding fluorescence, higher = more signal.
Assay [15] in a line: COS7 lysate on small-molecule microarray, probe aHis, 635 nm (AID 1123).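 Note: z-score combines 667nm fluorescence intensity with signal-to-noise per printed compound spot.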 The conditions noted are these: COS7 cell lysate, fluorescence, higher = more signal.
Assay [16] in a line: compound binding in COS7 lysate, probe aLAP1, primary screen, cell lysate, small-molecule microarray (AID 1124).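 Note: lysate comes from COS7 cells expressing LAP1 and is applied at 0.3 µg/mL; score merges spot fluorescence near 667 nm with signal-to-noise over triplicate slides.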 The settings on record: probe aLAP1, fluorescence, higher = more signal.
A further assay relates to Sam68 (KHDRBS1). In words: Sam68 small-molecule binders, primary screen, biochemical, small-molecule microarray, 635 nm fluorescence (AID 1125).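 Note: score merges 667 nm channel intensity with signal to noise over triplicate slides.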 The settings on record: small-molecule microarray binding, higher = more signal.
In assay [17] the test system is Chordin-like protein 2 (CHRDL2). In words: CHRDL2 small-molecule binders, primary screen, biochemical, small-molecule microarray, 635 nm fluorescence (AID 1126).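 Note: printed compound slides probed with Chrdl2 protein at 4 µg/mL for 1 h at 4 C; score merges 667 nm emission intensity with signal to noise over three replicate slides.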 The settings on record: small-molecule microarray binding, fluorescence 635 nm; higher = more signal.
In assay [18] the target is Concanavalin-A (Canavalia ensiformis) (UniProt P02866). Nature of the assay: ConA small-molecule binders, primary screen, artefact control for SMM control protein annotation, biochemical, small-molecule microarray, Alexa647 label, 635 nm (AID 1127).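 Note: z combines 667 nm emission intensity with signal-to-noise across three replicate slides.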 The conditions noted are these: ConA-A647 binding fluorescence, higher = more signal.
Chain of Concanavalin-A (Canavalia ensiformis) (P02866 whole entry, looked up): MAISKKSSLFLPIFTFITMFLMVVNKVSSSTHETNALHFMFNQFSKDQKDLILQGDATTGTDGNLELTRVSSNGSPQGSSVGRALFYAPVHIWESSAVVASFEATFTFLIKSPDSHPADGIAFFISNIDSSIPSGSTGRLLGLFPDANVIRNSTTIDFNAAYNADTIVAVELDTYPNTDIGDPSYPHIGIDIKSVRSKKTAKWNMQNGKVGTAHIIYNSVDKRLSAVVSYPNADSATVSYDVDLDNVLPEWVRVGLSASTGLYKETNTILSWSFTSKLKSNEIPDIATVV

The source made the active and inactive calls.

Chain of Left-right determination factor 2 (Homo sapiens) (O00292 whole entry, looked up): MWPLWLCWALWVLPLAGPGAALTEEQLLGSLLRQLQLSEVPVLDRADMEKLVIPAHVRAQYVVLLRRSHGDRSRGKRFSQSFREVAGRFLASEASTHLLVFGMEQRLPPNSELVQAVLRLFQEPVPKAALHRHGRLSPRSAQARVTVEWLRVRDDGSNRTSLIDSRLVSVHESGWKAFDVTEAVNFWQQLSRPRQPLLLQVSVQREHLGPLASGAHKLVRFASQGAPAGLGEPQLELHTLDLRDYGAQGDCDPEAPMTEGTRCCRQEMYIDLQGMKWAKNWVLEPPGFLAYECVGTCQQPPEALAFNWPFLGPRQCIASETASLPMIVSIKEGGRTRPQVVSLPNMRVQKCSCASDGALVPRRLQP
Chain of Albumin (Bos taurus) (P02769 whole entry, looked up): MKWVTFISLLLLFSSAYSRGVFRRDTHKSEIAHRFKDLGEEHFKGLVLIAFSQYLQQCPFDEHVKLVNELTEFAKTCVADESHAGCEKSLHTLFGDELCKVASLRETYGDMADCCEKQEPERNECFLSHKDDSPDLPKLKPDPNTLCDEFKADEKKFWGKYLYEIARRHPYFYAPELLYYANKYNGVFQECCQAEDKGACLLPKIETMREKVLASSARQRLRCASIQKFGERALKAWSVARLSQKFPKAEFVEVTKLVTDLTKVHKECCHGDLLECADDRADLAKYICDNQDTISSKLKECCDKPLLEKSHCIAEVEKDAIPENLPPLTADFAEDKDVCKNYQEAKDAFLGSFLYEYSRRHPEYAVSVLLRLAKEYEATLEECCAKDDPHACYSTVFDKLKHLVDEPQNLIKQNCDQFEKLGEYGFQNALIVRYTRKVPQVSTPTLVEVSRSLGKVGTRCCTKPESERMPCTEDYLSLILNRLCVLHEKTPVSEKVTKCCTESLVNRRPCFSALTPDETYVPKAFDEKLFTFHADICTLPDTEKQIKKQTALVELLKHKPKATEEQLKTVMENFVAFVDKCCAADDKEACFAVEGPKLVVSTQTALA
Chain of Torsin-1A-interacting protein 1 (Homo sapiens) (Q5JTV8 whole entry, looked up): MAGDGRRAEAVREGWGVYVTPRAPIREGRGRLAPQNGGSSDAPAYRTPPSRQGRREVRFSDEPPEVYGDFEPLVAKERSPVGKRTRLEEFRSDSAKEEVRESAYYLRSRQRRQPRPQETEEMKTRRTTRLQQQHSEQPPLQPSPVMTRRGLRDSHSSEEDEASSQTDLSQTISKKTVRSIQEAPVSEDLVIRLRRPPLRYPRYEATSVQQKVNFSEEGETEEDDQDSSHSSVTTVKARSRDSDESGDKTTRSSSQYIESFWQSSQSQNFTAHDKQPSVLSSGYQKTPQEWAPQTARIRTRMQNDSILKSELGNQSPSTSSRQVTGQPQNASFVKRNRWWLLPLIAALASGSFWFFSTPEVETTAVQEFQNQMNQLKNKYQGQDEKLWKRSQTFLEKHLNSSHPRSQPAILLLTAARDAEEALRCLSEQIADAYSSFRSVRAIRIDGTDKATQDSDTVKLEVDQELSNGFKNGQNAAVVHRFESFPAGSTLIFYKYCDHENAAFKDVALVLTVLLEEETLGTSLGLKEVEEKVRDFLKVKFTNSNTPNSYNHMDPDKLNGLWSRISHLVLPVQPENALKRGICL

As for `CC(=O)NCCCC[C@@H]1NC(=O)[C@H]2C[C@@H](C(=O)O)[C@@H](c3ccc(O)cc3)N2C1=O`, the composite z-score in [1] is 1.12; in [3], 1.08; in assay [4] it was 0.192; in assay [5], -0.548; in assay [6], 0.0825; in assay [7], 0.108. The composite z-score in [8] was 0.005; in assay [9], 0.0682; in [10], 0.626; with Albumin (Bos taurus), -0.0314; in [12], 0.22; in assay [13], -0.0798. In addition, the composite z-score was found to be 0.411 in [14]; 1.14 in [15]; 0.177 in assay [16]; 1.29 with Sam68 (KHDRBS1); 1.36 in [17]; 1.1 in assay [18]. In assay [2], this compound yielded a z-score of -3.1. In addition, the composite Z-score in assay [11] is 0.297 (inactive).
Turning to `CN1C(=O)C2C=CC(C(O)C=Cc3ccc([N+](=O)[O-])cc3)N(Nc3ccccc3)C2C1=O` (stereo not given), the composite z-score was 1.31 in [1]; 0.407 in assay [3]; 0.447 in assay [4]; -0.384 in assay [5]; 0.0182 in assay [6]; 0.207 in assay [7]. Besides, the composite z-score was -0.175 in assay [8]; 0.582 in [9]; 0.627 in assay [10]; 0.988 with Albumin (Bos taurus); 0.255 in assay [12]; -0.0894 in assay [13]. Also, the composite z-score in [14] is 0.624; in [15] it was 1.21; in assay [16], 0.19; with Sam68 (KHDRBS1), 1.3; in assay [17], 0.674; in assay [18] it was 0.988. This compound registered a z-score in assay [2] of 0.599. For the same compound, the composite Z-score in assay [11] is 0.268 (inactive).
Regarding `O=C(CS)NCCCCCNC(=O)[C@@H]1C[C@@H]2C(=O)NCC(=O)N2[C@@H]1c1ccc(O)cc1`, the composite z-score in assay [1] is 0.722; in [3], 0.31; in assay [4], -0.0523; in assay [5], -0.109; in assay [6], -0.165; in [7], -0.0709. Also, the composite z-score in [8] was -0.122; in assay [9], -0.0104; in [10], -0.581; in the assay with Albumin (Bos taurus), -0.911; in assay [12] it was -0.189; in assay [13] it was -0.213. Moreover, the composite z-score in assay [14] amounted to 0.552; in assay [15] it was 0.559; in assay [16] it was 0.144; in the assay with Sam68 (KHDRBS1), 0.692; in [17], 0.616; in assay [18], 0.53. This compound also showed a z-score in assay [2] of 0.627. Besides, in [11], the composite Z-score was 2 (inactive).
Take `O=C1O[C@@H](c2ccccc2)[C@@H](c2ccccc2)N2[C@@H](c3ccccc3OCCO)[C@]3(C(=O)Nc4ccccc43)[C@@H](C(=O)O)[C@H]12`: the composite z-score in assay [1] is 1.32; in assay [3], -0.0445; in assay [4], 0.995; in assay [5] it was -0.842; in assay [6], -0.0924; in assay [7] it was -0.229. Besides, the composite z-score in assay [8] is -0.18; in [9], 0.584; in assay [10], 1.04; with Albumin (Bos taurus), 0.858; in assay [12] it was -0.254; in assay [13], -0.0657. For the same compound, the composite z-score in assay [14] was 0.441; in assay [15], 1.78; in [16], 0.369; in the assay with Sam68 (KHDRBS1), 1.12; in [17], -0.165; in assay [18], 1.13. In [2], this compound gave a z-score of -0.73. Also, the composite Z-score in assay [11] is -0.0247 (inactive).
Consider `C#CCN(C/C=C/c1ccccc1)[C@H](CO)c1ccccc1`, for which the composite z-score in assay [1] is -0.414; in assay [3], 0.171; in assay [4], -0.653; in assay [5], -0.472; in assay [6] it was -0.0919; in assay [7] it was -0.262. In addition, the composite z-score in [8] is -0.326; in assay [9], -0.0349; in [10] it was -0.0338; with Albumin (Bos taurus), -0.287; in assay [12], -0.274; in assay [13] it was -0.196. Further, the composite z-score in assay [14] is 0.0571; in assay [15] it was -0.128; in assay [16], -0.0886; in the assay on Sam68 (KHDRBS1), -0.142; in assay [17], -0.0231; in [18] it was -0.159. The compound also returned a z-score in [2] of -1.74. Moreover, the composite Z-score in [11] is -0.014 (inactive).
`C=CC[C@]1(C(N)=O)COC(c2ccc(OCCCO)cc2)=N1`: the composite z-score in assay [1] is -0.287; in assay [3] it was 0.237; in [4], -0.257; in assay [5], -0.296; in assay [6] it was -0.0899; in [7], -0.0793. For the same compound, the composite z-score was 0.0519 in assay [8]; 0.837 in [9]; 1.37 in [10]; 0.102 in the assay with Albumin (Bos taurus); 0.0831 in assay [12]; -0.104 in assay [13]. The composite z-score was 0.903 in assay [14]; 0.148 in [15]; -0.136 in assay [16]; -0.133 in the assay with Sam68 (KHDRBS1); 0.0919 in [17]; 0.817 in assay [18]. Moreover, the z-score in [2] was -0.243. In addition, the composite Z-score in [11] was 0.0767 (inactive).
